Measured values from PubChem BioAssay (NCI).
This is part of a sample that, as a whole, favours compounds with a hit. Of some 83,000 tested, about 20% had one in any assay.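 Results are percent growth after 48 hours of single-concentration exposure. 100 means growth as in untreated cells, lower positive values show inhibition; negative values down to -100 show cell death.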 Values without a mark were called inactive. Activity calls are given as the source filed them. Rule for the calls: active = growth percent below 10; inactive = the rest.

test system: RXF 393 renal; assay: NCI-60 one-dose screen, 48 h (100 = growth as untreated, 0 = no growth, -100 = all killed); settings: 10 µM

| Structure (SMILES) | growth |
| --- | --- |
| COc1cc2cc(C(=O)N3C[C@@H](CCl)c4c3cc(OC(=O)N3CCN(C)[C@@H]5CSSC[C@H]53)c3ccccc43)[nH]c2c(OC)c1OC | -93.8% (active) |
| CC1=C(CCC=O)C2=C(C)C3(CC3)[C@@](C)(O)C(=O)C2=C1 | -95.3% (active) |
| COC(=O)C[C@](O)(CCC(C)C)C(=O)O[C@@H]1C(OC)=C[C@]23CCCN2CCc2cc4c(cc2[C@H]13)OCO4 | -89.6% (active) |
| O=C(/C=C/c1ccc(Cl)cc1)c1nc2ccccc2n1Cc1ccc(F)cc1 | 19% |
| CC[C@]12C=CCN3CC[C@@]4(c5ccc(OC)cc5N(C)[C@H]4[C@@](O)(C(=O)OC)[C@@H]1OC(=O)CCC[P+](C1CCCCC1)(C1CCCCC1)C1CCCCC1)[C@@H]32 | -70.3% (active) |
| CC1=C2C(=C[C@@](C)(COP(=O)(Oc3ccccc3)Oc3ccccc3)[C@@H]2O)C(=O)[C@@](C)(O)C12CC2 | -95.6% (active) |
| CC(=O)Oc1ccccc1C(=O)NC([Se])=NC1CCCCC1 | -68.3% (active) |
| CC(C)C[C@H](NC(=O)CNC(=O)C[C@H]1O[C@@H]2OC3(C)CC[C@H]4[C@H](C)CC[C@@H]([C@H]1C)[C@@]24OO3)B(O)O | -81.6% (active) |
| C[C@H]1[C@@H](Oc2ccc(-c3cn(-c4ccnc5cc(Cl)ccc45)nn3)cc2)O[C@@H]2OC3(C)CC[C@H]4[C@H](C)CC[C@@H]1[C@@]24OO3 | 52.3% |
| C[C@H]1[C@H](OC(=O)CCC(=O)N(CCCc2cn(-c3ccc([N+](=O)[O-])cc3)nn2)CCNc2ccnc3cc(Cl)ccc23)O[C@@H]2OC3(C)CC[C@H]4[C@H](C)CC[C@@H]1[C@@]24OO3 | 26.1% |
| COc1cc2cc(C(=O)N3C[C@@H](CCl)c4c3cc(OC(=O)N3CCN(C)[C@@H]5CSSC[C@@H]53)c3ccccc43)[nH]c2c(OC)c1OC | -80.7% (active) |
| COc1cc2cc(C(=O)N3C[C@@H](CCl)c4c3cc(OC(=O)N3CCN(C(=O)CCC(=O)N5CCN(C)CC5)[C@@H]5CSSC[C@@H]53)c3ccccc43)[nH]c2c(OC)c1OC | -91.2% (active) |
| COC(=O)c1ccc(-n2cc(CCCN(CCNc3ccnc4cc(Cl)ccc34)C(=O)CCC(=O)O[C@@H]3O[C@@H]4OC5(C)CC[C@H]6[C@H](C)CC[C@@H]([C@H]3C)[C@@]46OO5)nn2)cc1 | 34.2% |
| O=C([Se]C1C=CCCC1)c1ccc(C(=O)[Se]C2C=CCCC2)s1 (stereo not drawn) | -92% (active) |
| O=C(/C=C/c1cccc(Br)c1)c1nc2ccccc2n1Cc1ccc(F)cc1 | 6.83% (active) |
| CC[C@]12C=CCN3CC[C@@]4(c5ccc(OC)cc5N(C)[C@H]4[C@@](O)(C(=O)OC)[C@@H]1OC(=O)CCC[P+](c1ccc(C)cc1)(c1ccc(C)cc1)c1ccc(C)cc1)[C@@H]32 | -82.8% (active) |
| O=C(NC([Se])=NC1CCCCC1)c1ccccc1 | 20.5% |
| O=C(/C=C/c1ccc(F)cc1)c1nc2ccccc2n1Cc1ccc(F)cc1 | -67.6% (active) |
| O=C(/C=C/c1ccccc1)c1nc2ccccc2n1Cc1ccc(Br)cc1 | -94.8% (active) |

| Structure (SMILES) | growth |
| --- | --- |
| C=CC[Se]C(=O)c1cncc(C(=O)[Se]CC=C)c1 | -91.9% (active) |
| COc1ccc(OC)c(/C=C/C(=O)c2nc3ccccc3n2Cc2ccc(F)cc2)c1 | -52.5% (active) |
| O=C(/C=C/c1ccc(F)cc1)c1nc2ccccc2n1Cc1ccc(Br)cc1 | -91.1% (active) |
| CC[C@]12C=CCN3CC[C@@]4(c5ccc(OC)cc5N(C)[C@H]4[C@@](O)(C(=O)OC)[C@@H]1OC(=O)CCCC[P+](c1ccc(C)cc1)(c1ccc(C)cc1)c1ccc(C)cc1)[C@@H]32 | -87.6% (active) |
| CC(C)N=C([Se])NC(=O)c1cccs1 | 21.6% |
| CC1=C(CCC=NNC(N)=O)C2=C(C)C3(CC3)[C@@](C)(O)C(=O)C2=C1 | -80.8% (active) |
| Cc1ccc2[nH]c(=S)n(-c3ccc(F)cc3)c(=O)c2c1 | 98.2% |
| C#CC[Se]C(=O)c1ccc2n[se]nc2c1 | 70.8% |
| CC1=C(COCCOC(=O)c2ccc(S(=O)(=O)F)cc2)C2=C(C)C3(CC3)[C@@](C)(O)C(=O)C2=C1 | -81.4% (active) |
| CC12CCC3(CCC(=O)NCCCNc4ccnc5cc(Cl)ccc45)[C@@](C)(OO[C@]3(C)O1)O2 | -47.1% (active) |
| O=C(/C=C/c1ccc(Br)cc1)c1nc2ccccc2n1Cc1ccc(Br)cc1 | -82% (active) |
| COC(=O)CCn1c(-c2ccc(-n3cc(-c4ccc(O[C@H]5O[C@@H]6OC7(C)CC[C@H]8[C@H](C)CC[C@@H]([C@H]5C)[C@@]68OO7)cc4)nn3)cc2)nc2ccccc21 | 37.3% |
| CC1=C(C=O)C2=C(C)C3(CC3)[C@@](C)(O)C(=O)C2=C1 | -68.8% (active) |
| N#C[Se]CC(=O)Nc1cccc(C(F)(F)F)c1 | -40.9% (active) |
| CCC[Se]C(=O)c1ccc(C(=O)[Se]CCC)s1 | -41.3% (active) |
| C[C@H]1[C@@H](CC(=O)N[C@@H](Cc2coc3ccccc23)B(O)O)O[C@@H]2OC3(C)CC[C@H]4[C@H](C)CC[C@@H]1[C@@]24OO3 | -88.4% (active) |
| O=C(/C=C/c1ccco1)c1nc2ccccc2n1Cc1ccc(F)cc1 | 33.3% |
| COC(=O)C[C@](O)(CCC(C)C)C(=O)O[C@H]1C(OC)=C[C@@]23CCCN2CCc2cc4c(cc2[C@@H]13)OCO4 | -30.5% (active) |
| C[C@H]1[C@H](OC(=O)CCC(=O)N(CCCc2cn(-c3ccc(C#N)cc3)nn2)CCNc2ccnc3cc(Cl)ccc23)O[C@@H]2OC3(C)CC[C@H]4[C@H](C)CC[C@@H]1[C@@]24OO3 | 40.1% |
